This is part of a sample that, as a whole, favours compounds with a hit. Of some 79,000 tested, about 15% had one in any assay. A number with no mark means an inactive call. Calls of active or inactive are those of the source. Rule as the data show it: active = growth inhibition above about 70%; inactive = the rest.
Columns and labels:
[1] = NCI Yeast Anticancer Drug Screen. Data for the rad50 strain (AID 155);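 also: 0% = growth of vehicle-only cultures of the same strain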; conditions: S. cerevisiae rad50 strain growth inhibition, hits give high values
Outline: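 A DNA repair-deficient yeast mutant serves as the test organism; compound-induced growth inhibition is calculated against vehicle-treated cells.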

[2] = NCI Yeast Anticancer Drug Screen. Data for the mec2-1 strain (AID 157); conditions: S. cerevisiae mec2-1 strain, hits give high values
Outline: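 Each compound was tested on mec2-1 yeast, a strain altered in DNA damage repair or cell cycle control. Growth inhibition is reported relative to vehicle.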

[3] = NCI Yeast Anticancer Drug Screen. Data for the sgs1 mgt1 strain (AID 161);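 also: 0% = growth of cultures given vehicle only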; conditions: S. cerevisiae sgs1 mgt1 strain, hits give high values
Outline: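 Test agents were incubated with a DNA-repair-mutant yeast strain. Growth was then read and compared against vehicle-treated controls.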

[4] = NCI Yeast Anticancer Drug Screen. Data for the cln2 rad14 strain (AID 165);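 also: 0% = growth equal to vehicle treated cultures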; conditions: S. cerevisiae cln2 rad14 strain, hits give high values
Outline: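 Test compounds were added to cln2 rad14 yeast cultures; inhibition of growth was then determined by comparison with vehicle treatment.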

[5] = NCI Yeast Anticancer Drug Screen. Data for the bub3 strain (AID 167); conditions: S. cerevisiae bub3 mutant strain, hits give high values
Outline: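 Inhibition values come from growth of compound-treated mutant yeast normalised to vehicle-treated controls.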

[6] = NCI Yeast Anticancer Drug Screen. Data for the mlh1 rad18 strain (AID 175); conditions: S. cerevisiae mlh1 rad18 strain growth inhibition, hits give high values
Outline: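 Inhibition values reflect reduced growth of mutant yeast versus vehicle-treated controls following compound exposure; the mutations affect DNA damage repair.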

[7] = at 5.0 µM (retest, dose inferred, filed as 0.5)
[8] = at 50.0 µM (retest, dose inferred, filed as 5.0)

| SMILES | growth inhibition [1, 7] | growth inhibition [1, 8] | growth inhibition ([1]; at 50.0 µM) | growth inhibition [2, 7] | growth inhibition [2, 8] | growth inhibition ([2]; at 50.0 µM) | growth inhibition [3, 7] | growth inhibition [3, 8] | growth inhibition ([3]; at 50.0 µM) | growth inhibition [4, 7] [%] | growth inhibition [4, 8] | growth inhibition ([4]; at 50.0 µM) | growth inhibition [5, 7] | growth inhibition [5, 8] | growth inhibition ([5]; at 50.0 µM) | growth inhibition [6, 7] | growth inhibition [6, 8] | growth inhibition ([6]; at 50.0 µM) |
| --- | --- | --- | --- | --- | --- | --- | --- | --- | --- | --- | --- | --- | --- | --- | --- | --- | --- | --- |
| CCOC(=O)c1ccc(-n2c(C)nc3ccc(Br)cc3c2=O)cc1 | -4% | -6% | 53% | -1% | -7% | 61.6% | -4% | -7% | 40% | 0 | -6% | 64.5% | 1% | -1% | 77.6% (active) | -2% | -6% | 74.8% (active) |
| CCOC(=O)C(=Cc1cccnc1C)C(=O)OCC | 16% | 1% | 70.9% (active) | -3% | 4% | 51.7% | 42% | 4% | 60.7% | 16 | 27% | 45.9% | -31% | -14% | 73.2% (active) | -8% | 1% | 57.7% |
| O=C(OCc1ccc2c(c1)OCO2)c1ccc(Cl)cc1 | 19% | 23% | -0.55% | -4% | 68% | -4.55% | 9% | 46% | -6.3% | -43 | -7% | 0.05% | -1% | 61% | 13.9% | 4% | 57% | -19.6% |
| Cc1cnc2cccc(Cl)c2c1Cl | 3% | 27% | 80.8% (active) | 17% | 11% | 28.4% | 19% | 6% | 35.5% | -42 | 4% | 34% | -4% | 14% | 27% | -15% | 31% | 20.6% |
| O=c1cc(N=Nc2ccc(Cl)c(Cl)c2)[nH]c(=O)[nH]1 | 37% | 95% (active) | 85.8% (active) | 25% | 97% (active) | 86.6% (active) | 54% | 97% (active) | 88.7% (active) | 32 | 97% (active) | 89.5% (active) | 73% (active) | 97% (active) | 86.8% (active) | 41% | 96% (active) | 82% (active) |
| O=C1C(=O)c2cc(Cl)ccc2-c2ccc(Cl)cc21 | 20% | 90% (active) | 91% (active) | 30% | 95% (active) | 93.9% (active) | 33% | 95% (active) | 94% (active) | -4 | 94% (active) | 88.5% (active) | 56% | 94% (active) | 86.6% (active) | 30% | 95% (active) | 93.5% (active) |
| CN(C)CCCc1ccc2oc3ccccc3c2c1 | 5% | 65% | 77.8% (active) | 4% | 39% | 40.7% | 6% | 54% | 48.6% | 15 | 34% | 27.1% | 14% | 77% (active) | 69% | 7% | 42% | 48% |
| COc1cccc(/C=C2\CCC(CN(C)C)C2=O)c1 (stereo not given) | 27% | 95% (active) | 93.5% (active) | 21% | 99% (active) | 93.8% (active) | 39% | 99% (active) | 93.3% (active) | 28 | 98% (active) | 91.6% (active) | 48% | 99% (active) | 92.5% (active) | 35% | 99% (active) | 91.7% (active) |
| CS(=O)(=O)OCCN(CCOS(C)(=O)=O)c1ccc(C=Nc2ccc(-c3csc(-c4ccc(Cl)cc4)n3)cc2)cc1 | 37% | 92% (active) | 92.5% (active) | 15% | 94% (active) | 94.4% (active) | 36% | 93% (active) | 92.3% (active) | 6 | 91% (active) | 71.2% (active) | 1% | 61% | 69.4% | 53% | 95% (active) | 95.2% (active) |
| CNc1ccc(F)cc1SSc1cc(F)ccc1NC | 97% (active) | 98% (active) | 99% (active) | 94% (active) | 99% (active) | 99.5% (active) | 95% (active) | 99% (active) | 99.4% (active) | 10 | 99% (active) | 99% (active) | 38% | 99% (active) | 99.2% (active) | 97% (active) | 99% (active) | 99.2% (active) |

Source: PubChem BioAssay (NCI)
